Drawing on PubChem BioAssay (NCATS), this text covers Potency for 26 molecules.

Structures are written as SMILES. Inconclusive results are not listed. Entries that show only a call come without a potency. Calls of active or inactive are those of the source. The call rests on the fitted dose curve; in most records, active means well fitted inhibition curve with a large enough effect; inconclusive means small, poorly fitted or top-dose-only effect; inactive means flat fitted curve, though single readings scatter.
Potency means the concentration at half of the fitted maximal effect.

The subject of the first assay is TAB113. In words: qHTS profiling for inhibitors of Plasmodium falciparum proliferation (AID 504749). Further: nearly all actives have a fitted effect of over 60% in size. The settings on record: P. falciparum in erythrocytes, SYBR Green DNA, 72 h; series mostly up to 28.7 µM. The method, boiled down: (§1)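 Fluorescence of SYBR Green-bound parasite DNA, read at 485/535 nm, served as the growth measure. Infected erythrocytes were cultured with compound 72 h; artemisinin (0.29 uM) and DMSO wells defined the normalization range.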
In general terms: In qHTS, concentration-response curves come from the screen itself.
In the case of `CCN1CCN(c2cc3c(cc2F)c(=O)c(C(=O)O)cn3C2CC2)CC1`, the Potency entry is “inactive”.
On the same count and under the same terms, in the case of `C#C[C@]1(OC(C)=O)CC[C@H]2[C@@H]3CCC4=C[C@@H](OC(C)=O)CC[C@@H]4[C@H]3CC[C@@]21C` it was “inactive”.
Still for that read-out and setting: in the case of `CCCCCCCCCCCCCCCCOP(=O)([O-])OCC[N+](C)(C)C` it was “inactive”; in that of `CCN(CC)CCNC(=O)COc1ccc(Cl)cc1`, “inactive”.
On the same count and under the same terms, in the case of `CCN(CC)C(=O)N1CCN(C)CC1` it was “inactive”.
With `CC(O)C(=O)O` (stereo not given), the Potency result is “inactive”.
As to `c1ccc(-c2ccc(C(c3ccccc3)n3ccnc3)cc2)cc1` (stereo not given), the Potency is 11.2 µM (active).
Still for that read-out and setting: in the case of `O=C1OC(c2ccc(O)cc2)(c2ccc(O)cc2)c2ccccc21` it was “inactive”; in that of `C[C@H]1[C@H](NC(=O)/C(=N/OC(C)(C)C(=O)O)c2csc(N)n2)C(=O)N1S(=O)(=O)O` (stereo in doubt), “inactive”; in that of `Cc1c(C(N)=O)cc([N+](=O)[O-])cc1[N+](=O)[O-]`, “inactive”.
On the same count and under the same terms, in the case of `CN1C(CCl)Nc2cc(Cl)c(S(N)(=O)=O)cc2S1(=O)=O` (stereo not given) it was “inactive”; in that of `CCCn1c(=O)[nH]c(=O)c2[nH]cnc21`, “inactive”.
The same measure, in the same setting: in the case of `O=C(OCCOCCO)c1ccccc1Nc1cccc(C(F)(F)F)c1` it was “inactive”.
As to `C[C@]12CC[C@@H]3c4ccc(O)cc4CC[C@H]3[C@@H]1CC[C@@H]2O`, the Potency entry is “inactive”.
Still for that read-out and setting: in the case of `Oc1c(Cl)cc(Cl)cc1Sc1cc(Cl)cc(Cl)c1O` it was “inactive”; in that of `CNCCC(Oc1ccccc1C)c1ccccc1` (stereo not given), “inactive”.
Still for that read-out and setting: in the case of `COc1cc(C(=S)N2CCOCC2)cc(OC)c1OC` it was “inactive”.
Regarding `CCN1CCCC1=O`, the Potency entry is “inactive”.
In the case of `CC(C)(Oc1ccc(Cl)cc1)C(=O)O`, the Potency result was “inactive”.
With `CN1C2CCC1CC(OC(=O)c1c[nH]c3ccccc13)C2` (stereo not given), the Potency entry is “inactive”.
Regarding `CCOC(=O)n1ccn(C)c1=S`, the Potency result is “inactive”.
The same measure, in the same setting: in the case of `COc1cc(NS(C)(=O)=O)ccc1Nc1c2ccccc2nc2ccccc12` it was 2 µM (active); in that of `O=C(O)CCCCC(=O)O`, “inactive”.

The next assay relates to TAB165. The assay is described as above. The settings on record: P. falciparum in erythrocytes, SYBR Green DNA, 72 h; series mostly up to 28.7 µM. Put shortly:
as §1
With `CCCCc1nc(Cl)c(CO)n1Cc1ccc(-c2ccccc2-c2nn[nH]n2)cc1`, the Potency was 8.91 µM (active).
`CCN1CCN(c2cc3c(cc2F)c(=O)c(C(=O)O)cn3C2CC2)CC1`: the Potency result is “inactive”.
On to `C#C[C@]1(OC(C)=O)CC[C@H]2[C@@H]3CCC4=C[C@@H](OC(C)=O)CC[C@@H]4[C@H]3CC[C@@]21C`, for which the Potency entry is “inactive”.
Regarding `CCCCCCCCCCCCCCCCOP(=O)([O-])OCC[N+](C)(C)C`, the Potency entry was “inactive”.
For the molecule `CCN(CC)CCNC(=O)COc1ccc(Cl)cc1`, the Potency is 11.2 µM (active).
On the same count and under the same terms, in the case of `CCN(CC)C(=O)N1CCN(C)CC1` it was “inactive”.
On the same count and under the same terms, in the case of `CC(C)NC[C@@H](O)COc1cccc2ccccc12` it was 7.94 µM (active).
Still for that read-out and setting: in the case of `Nc1ccc(/C=C/c2ccc(N)cc2S(=O)(=O)O)c(S(=O)(=O)O)c1` it was “inactive”; in that of `CC(O)C(=O)O` (stereo not given), “inactive”; in that of `c1ccc(-c2ccc(C(c3ccccc3)n3ccnc3)cc2)cc1` (stereo not given), 2.82 µM (active).
For `O=C1OC(c2ccc(O)cc2)(c2ccc(O)cc2)c2ccccc21`, the Potency entry is “inactive”.
Same read-out and setting: in the case of `C[C@H]1[C@H](NC(=O)/C(=N/OC(C)(C)C(=O)O)c2csc(N)n2)C(=O)N1S(=O)(=O)O` (stereo in doubt) it was “inactive”; in that of `Cc1c(C(N)=O)cc([N+](=O)[O-])cc1[N+](=O)[O-]`, “inactive”.
For `CN1C(CCl)Nc2cc(Cl)c(S(N)(=O)=O)cc2S1(=O)=O` (stereo not given), the Potency result was “inactive”.
The same measure, in the same setting: in the case of `CCCn1c(=O)[nH]c(=O)c2[nH]cnc21` it was “inactive”; in that of `O=C(OCCOCCO)c1ccccc1Nc1cccc(C(F)(F)F)c1`, “inactive”.
As to `C[C@]12CC[C@@H]3c4ccc(O)cc4CC[C@H]3[C@@H]1CC[C@@H]2O`, the Potency result is “inactive”.
The same measure, in the same setting: in the case of `Oc1c(Cl)cc(Cl)cc1Sc1cc(Cl)cc(Cl)c1O` it was “inactive”.
With `CCN1CCCC1=O`, the Potency result was “inactive”.
`CC(C)(Oc1ccc(Cl)cc1)C(=O)O`: the Potency entry is “inactive”.
Consider `CN1C2CCC1CC(OC(=O)c1c[nH]c3ccccc13)C2` (stereo not given), for which the Potency result is “inactive”.
On the same count and under the same terms, in the case of `CCOC(=O)n1ccn(C)c1=S` it was “inactive”.
With `COc1cc(NS(C)(=O)=O)ccc1Nc1c2ccccc2nc2ccccc12`, the Potency was 2.24 µM (active).
Still for that read-out and setting: in the case of `O=C(O)CCCCC(=O)O` it was “inactive”.

The next assay concerns W2. The description is as above. The settings on record: P. falciparum in erythrocytes, SYBR Green DNA, 72 h; series mostly up to 28.7 µM. Put shortly: as §1
Take `CCCCc1nc(Cl)c(CO)n1Cc1ccc(-c2ccccc2-c2nn[nH]n2)cc1`: the Potency was 10.7 µM (active).
On to `C#C[C@]1(OC(C)=O)CC[C@H]2[C@@H]3CCC4=C[C@@H](OC(C)=O)CC[C@@H]4[C@H]3CC[C@@]21C`, for which the Potency entry was “inactive”.
Same read-out and setting: in the case of `CCN(CC)CCNC(=O)COc1ccc(Cl)cc1` it was 13.5 µM (active).
As for `CCN(CC)C(=O)N1CCN(C)CC1`, the Potency entry was “inactive”.
Take `CC(C)NC[C@@H](O)COc1cccc2ccccc12`: the Potency was 1.69 µM (active).
On to `Nc1ccc(/C=C/c2ccc(N)cc2S(=O)(=O)O)c(S(=O)(=O)O)c1`, for which the Potency result was “inactive”.
Turning to `CC(O)C(=O)O` (stereo not given), the Potency entry was “inactive”.
Still for that read-out and setting: in the case of `c1ccc(-c2ccc(C(c3ccccc3)n3ccnc3)cc2)cc1` (stereo not given) it was 5.36 µM (active); in that of `O=C1OC(c2ccc(O)cc2)(c2ccc(O)cc2)c2ccccc21`, “inactive”; in that of `C[C@H]1[C@H](NC(=O)/C(=N/OC(C)(C)C(=O)O)c2csc(N)n2)C(=O)N1S(=O)(=O)O` (stereo in doubt), “inactive”.
On the same count and under the same terms, in the case of `CN1C(CCl)Nc2cc(Cl)c(S(N)(=O)=O)cc2S1(=O)=O` (stereo not given) it was “inactive”.
In the case of `CCCn1c(=O)[nH]c(=O)c2[nH]cnc21`, the Potency result is “inactive”.
`O=C(OCCOCCO)c1ccccc1Nc1cccc(C(F)(F)F)c1`: the Potency result is “inactive”.
On to `C[C@]12CC[C@@H]3c4ccc(O)cc4CC[C@H]3[C@@H]1CC[C@@H]2O`, for which the Potency result is “inactive”.
Consider `Oc1c(Cl)cc(Cl)cc1Sc1cc(Cl)cc(Cl)c1O`, for which the Potency result is “inactive”.
For the molecule `CNCCC(Oc1ccccc1C)c1ccccc1` (stereo not given), the Potency was 3.79 µM (active).
The same measure, in the same setting: in the case of `COc1cc(C(=S)N2CCOCC2)cc(OC)c1OC` it was “inactive”; in that of `CCN1CCCC1=O`, “inactive”.
For the molecule `CC(C)(Oc1ccc(Cl)cc1)C(=O)O`, the Potency result is “inactive”.
On the same count and under the same terms, in the case of `CN1C2CCC1CC(OC(=O)c1c[nH]c3ccccc13)C2` (stereo not given) it was “inactive”; in that of `CCOC(=O)n1ccn(C)c1=S`, “inactive”.
With `COc1cc(NS(C)(=O)=O)ccc1Nc1c2ccccc2nc2ccccc12`, the Potency was 2.13 µM (active).
On the same count and under the same terms, in the case of `O=C(O)CCCCC(=O)O` it was “inactive”.
